# Compound activity from PubChem BioAssay.
# The list is not random: actives were taken first. Their share in the collection is about 1.3%.
# ALOX12 inh – ALOX12 (human) lipoxygenase inhibition; P18054; purified 12hLO, xylenol orange hydroperoxide absorbance; Potency, µM (doses to about 108 µM), inactives show at the highest dose activity change, negative = inhibition, usual class: inhibitors; 1.1% of 580,000 active; also: % is scaled to controls: 0 for no effect and ±100 for the full control effect
#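 Hydroperoxide product was detected by ferrous iron/xylenol orange as the 573 to 405 nm absorbance ratio. Arachidonic acid at 40 uM (final) was turned over for 30 min at room temperature by 150 nM human 12hLO, pH 7.0 Hepes buffer, after 15 min compound preincubation.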
# USP1 inh – USP1/UAF1 (human) deubiquitinase inhibition; O94782; recombinant USP1/UAF1, Ub-Rhodamine cleavage fluorescence; Potency, µM (series often up to 57.1 µM), inactives show at the highest dose activity change, negative = inhibition, most hits filed as inhibitors; 0.23% of 390,000 active; also: % is scaled to controls: 0 for no effect and ±100 for the full control effect; nearly all actives have a fitted effect of over 60% in size
# Target sequence (O94782 whole entry, looked up): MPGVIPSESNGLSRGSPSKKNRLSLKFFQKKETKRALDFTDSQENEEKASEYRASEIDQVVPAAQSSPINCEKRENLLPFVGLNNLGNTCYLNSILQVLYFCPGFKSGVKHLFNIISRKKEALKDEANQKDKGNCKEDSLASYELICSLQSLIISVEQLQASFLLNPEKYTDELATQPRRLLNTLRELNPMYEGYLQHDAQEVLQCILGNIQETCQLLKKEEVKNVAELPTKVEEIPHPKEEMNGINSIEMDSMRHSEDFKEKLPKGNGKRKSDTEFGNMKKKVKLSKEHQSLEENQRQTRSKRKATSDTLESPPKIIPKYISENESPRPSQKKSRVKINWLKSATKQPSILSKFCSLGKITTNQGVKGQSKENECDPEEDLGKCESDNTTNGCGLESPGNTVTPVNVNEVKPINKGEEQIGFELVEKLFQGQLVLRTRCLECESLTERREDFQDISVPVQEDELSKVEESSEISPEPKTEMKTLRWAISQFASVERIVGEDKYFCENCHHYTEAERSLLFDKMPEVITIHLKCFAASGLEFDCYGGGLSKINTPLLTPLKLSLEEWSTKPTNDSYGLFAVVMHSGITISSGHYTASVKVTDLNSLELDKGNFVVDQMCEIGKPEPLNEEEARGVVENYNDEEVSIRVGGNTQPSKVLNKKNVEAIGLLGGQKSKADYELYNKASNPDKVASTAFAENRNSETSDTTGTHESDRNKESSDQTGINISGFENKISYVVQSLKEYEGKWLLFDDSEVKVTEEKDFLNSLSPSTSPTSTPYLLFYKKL
#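 In this screen, compounds sit with the deubiquitinase complex (1nM) for 15 min at room temperature before Ub-Rho is added at 150nM final. Fluorescence rise is then followed for 6 reads every 60 seconds.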
# EPAC1 agonist – agonists of human EPAC1; 0.073% of 360,000 active; AID 720707; O95398; EPAC1 agonist qHTS, biochemical assay; response scale: 100% = response to 6.5 mM cAMP; Potency, µM (series often up to 154 µM), for inactives: at the highest dose activation, actives largely listed as activators; also: nearly all actives have a fitted effect of over 60% in size
#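 Fluorescent GDP-exchange assay: 100 nM EPAC1 with 250 nM Rap1B preloaded with BODIPY-GDP and 50 uM GDP; compounds tested as concentration series, 5 min at room temperature, then read every 5 min for 30 min (ex 480/em 540 nm); normalized to 6.5 mM cAMP.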
# EPAC2 ag – activates human EPAC2 exchange factor. Q8WZA2. EPAC2 activation, biochemical qHTS; response scale: 100% = 6.5 mM cAMP response. Potency, µM (top dose mostly 154 µM), for inactives: top-dose activation, most hits filed as activators. 0.079% of 360,000 active. AID 720711; also: nearly all actives have a fitted effect of over 50% in size
#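 Fluorescence exchange assay: 100 nM EPAC2 with 250 nM RAP1B-BODIPY-GDP and 50 uM GDP; compounds tested as a concentration-titration series (qHTS). Loss of Rap1-bound BODIPY-GDP fluorescence read at 480/540 nm; data normalized to 6.5 mM cAMP.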
# EPAC2 antagonist – blocks human EPAC2 exchange factor | Potency, µM (doses to about 114 µM), without a hit: top-dose activity, negative = inhibition, actives largely listed as inhibitors | 0.18% of 360,000 active | Q8WZA2 | EPAC2 GEF exchange of Rap1B-BODIPY-GDP, fluorescence; also: % is scaled to controls: 0 for no effect and ±100 for the full control effect; nearly all actives have a fitted effect of over 45% in size
# EPAC1 antag – antagonists of human EPAC1; EPAC1 GEF assay, Rap1b-BODIPY-GDP exchange fluorescence; O95398; 0.14% of 360,000 active; Potency, µM (series often up to 115 µM), without a hit: at the top dose activity change, negative = inhibition, hits mostly inhibitors; AID 720709;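 also: plate controls were vehicle for no effect and positive control for full effect; nearly all actives have a fitted effect of over 50% in size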
# * marks the source's active call; other numbers are inactive results; ? = inconclusive; · = no result shown; ! = a repeat was not active; [ ] = remark or other dose. Calls follow the shape of the dose curve; as a rule, active = well fitted curve in the direction sought with a large enough effect; inconclusive = small, poorly fitted or top-dose-only effect, or another doubt; inactive = no such curve, though single readings can be large; an effect the other way counts as inactive or inconclusive. Potency is read from the fitted curve at half-maximal effect.
SMILES,ALOX12 inh,USP1 inh,EPAC1 agonist,EPAC2 ag,EPAC2 antagonist,EPAC1 antag
CCS(=O)(=O)C1=NN2C(=N)/C(=C\c3ccc(SCc4ccco4)o3)C(=O)N=C2S1,35.5µM*,?,10.1%,3.6%,-21.6%,-12.5%
C=CCSc1ccccc1C(=O)Nc1ncn[nH]1,?,-1.2%,-0.3%,2.8%,1.6%,-20.1%
C=C(c1cccc2ccccc12)P(=O)(O)O,12.6µM*,3.4%,5.4%,5.2%,-3.3%,-7.0%
Cc1nc(Oc2ccc3ccc(=O)oc3c2)c2c3c(sc2n1)CC(C)CC3 (centres undefined),-3.7%,·,·,·,·,·
COc1ccc(-c2cc(=O)oc3c(O)c(O)ccc23)cc1,1.12µM*,-9.2%,1.3%,1.9%,-15.6%,35.5µM*
CN(Cc1cccc(F)c1)C(=O)COc1ccc2ccc(=O)oc2c1,-36.6%,·,·,·,·,·
O=C(N/N=C/c1cccnc1)c1ccccc1OCc1ccc(Br)cc1,-5.6%,-21.9%,-1.2%,9.7%,-5.7%,0.7%
CCCNC(=S)Nc1cc(Cl)c(Cl)cc1Cl,-37.4%,·,·,·,·,·
Cc1ccc(-c2csc(NS(=O)(=O)c3cccc(F)c3)n2)o1,15.8µM*,-12.3%,8.8%,10.4%,-0.5%,?
N#CC1=C2SCN(Cc3ccccc3)CN2C(=O)CC1c1ccc2c(c1)OCO2 (centres undefined),39.8µM*,-14.9%,0.6%,-4.5%,3.0%,1.0%
CCOc1ccccc1NC(=O)c1ccc(CN2CCCC2=O)cc1,1.9%,·,·,·,·,·
NCCCC[C@@H]1NC(=O)[C@H](CCC(=O)O)NC(=O)c2cc([N+](=O)[O-])cc(I)c2SC[C@@H](C(=O)NCC(N)=O)NC1=O,39.8µM*,-27.9%,-19.3%,1.2%,19.0%,5.6%
Cc1ccc(S(=O)(=O)Nc2cc(Cl)c(O)c3ncccc23)cc1,4.47µM*,-26.1%,-2.5%,4.6%,11.0%,0.3%
COc1ccccc1/C=C/CN1CCCC(CCC(=O)Nc2ccccc2F)C1 (centres undefined),0.1%,·,·,·,·,·
COc1ccc(OC)c(C2CC(=O)N3CN(c4ccccc4)CSC3=C2C#N)c1 (centres undefined),?,-23.0%,-11.2%,8.5%,0.9%,-13.6%
Cc1cc(OCC(O)CN2CCN(c3cccc(Cl)c3)CC2)ccc1Cl (centres undefined),39.8µM*,-30.5%,·,·,·,·
CCC(=O)Nc1ccc2ccccc2c1,-7.1%,-11.1%,-0.6%,6.0%,9.8%,-7.5%
CCCC(=O)Nc1ccc(-c2csc(NC(=O)c3ccc4c(c3)nnn4CC)n2)cc1,-32.9%,·,·,·,·,·
Oc1ccc(CNc2ccccc2F)c2cccnc12,2.24µM*!,-16.6%,-8.0%,-7.7%,6.4%,-21.7%
CC(C)(CNC(=O)CCCNC(=O)C1CC1)c1ccc(Br)cc1,-35.9%,·,·,·,·,·
CCC(C)NC(=O)CCc1c(C)nc2c(c(OC)nn2C)c1C (centres undefined),15.2%,·,·,·,·,·
Oc1c(Br)cc(Cl)cc1Cc1cc(Cl)cc(Br)c1O,28.2µM*,·,·,·,·,·
CC1(COc2ccccc2)COc2ccc(C(=O)NCc3ccncc3)cc2N1 (centres undefined),28.2µM*,·,·,·,·,·
O=C(CNc1cc(S(=O)(=O)N2CCOCC2)ccc1N1CCCC1)Nc1ccc(Cl)cc1,214.5%,-8.6%,13.7%,10.5%,-10.5%,-6.9%
COc1ccc(-n2ncc3c(NCCC4=CCCCC4)ncnc32)cc1,3.55µM*,?,·,·,·,·
COc1cccc(-c2ocnc2C(=O)NCc2ccc(OC)cc2OC)c1,2.5%,·,·,·,·,·
